The supplement of paper PMC9801561
± gives the standard deviation of the averaged measurements.

Columns and labels:
[1] = tested on: Escherichia coli Nissle 1917; test: area under OmniLog respiration curve over 48 h (OmniLog units x h); higher = more growth / nutrient utilisation; extreme values may be limits of the assay; conditions: incubation: 48 h, 37 °C
[2] = tested on: Escherichia coli Nissle 1917; test: DuctApe activity index of respiration/growth curve (0 no growth to 9 maximum) (index 0-9); higher = more growth / nutrient utilisation, active = 3 or more; extreme values may be limits of the assay; conditions: incubation: 48 h, 37 °C
[3] = nutrient role: C-Source, amino acid
[4] = nutrient role: sole nitrogen source (pyruvate carbon)
[5] = nutrient role: C-Source, carbohydrate
[6] = nutrient role: sole sulfur source (pyruvate carbon)
[7] = nutrient role: sole phosphorus source (pyruvate carbon)
[8] = nutrient role: C-Source, carboxylic acid
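Wherever DuctApe activity index of respiration/growth curve (0 no growth to 9 maximum) is given: biolog PM4 phosphorus and sulfur plates, tetrazolium violet dye reduction read in the OmniLog every 15 min, kinetic curves scored by DuctApe, each plate run in triplicate.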

## N[C@H](CC(=O)O)C(=O)O [D-Aspartic acid]
[1]; [3]
  area under OmniLog respiration curve: 48 ± 53
[1]; [4]
  area under OmniLog respiration curve: 4.72
[2]; [3]
  DuctApe activity index: 0.667 (inactive)
[2]; [4]
  DuctApe activity index: 0 (inactive)

## O=c1ccn([C@@H]2O[C@H](CO)[C@@H](O)[C@H]2O)c(=O)[nH]1 [Uridine]
[1]; [5]
  area under OmniLog respiration curve: 9200 ± 570
[1]; [4]
  area under OmniLog respiration curve: 8.86 ± 7.2
[2]; [5]
  DuctApe activity index: 8.67 (active)
[2]; [4]
  DuctApe activity index: 0 (inactive)

## CSCC[C@H](N)C(=O)O [L-Methionine]
[1]; [3]
  area under OmniLog respiration curve: 33.3 ± 28
[1]; [4]
  area under OmniLog respiration curve: 4200 ± 940
[1]; [6]
  area under OmniLog respiration curve: 6300 ± 150
[2]; [3]
  DuctApe activity index: 0 (inactive)
[2]; [4]
  DuctApe activity index: 6 (active)
[2]; [6]
  DuctApe activity index: 7 (active)

## O=C(O)[C@@H]1CCCN1 [L-Proline]
[1]; [3]
  area under OmniLog respiration curve: 8520 ± 530
[1]; [4]
  area under OmniLog respiration curve: 4840 ± 1100
[2]; [3]
  DuctApe activity index: 8.67 (active)
[2]; [4]
  DuctApe activity index: 6 (active)

## CC(C)[C@H](N)C(=O)O [L-Valine]
[1]; [3]
  area under OmniLog respiration curve: 5.38 ± 1.1
[1]; [4]
  area under OmniLog respiration curve: 2650 ± 990
[2]; [3]
  DuctApe activity index: 0 (inactive)
[2]; [4]
  DuctApe activity index: 4 (active)

## C[C@@H](O)[C@H](N)C(=O)O [L-Threonine]
[1]; [3]
  area under OmniLog respiration curve: 7940 ± 380
[1]; [4]
  area under OmniLog respiration curve: 3190 ± 1200
[2]; [3]
  DuctApe activity index: 8 (active)
[2]; [4]
  DuctApe activity index: 5 (active)

## C[C@@H](N)C(=O)O [D-Alanine]
[1]; [3]
  area under OmniLog respiration curve: 7620 ± 460
[1]; [4]
  area under OmniLog respiration curve: 6690 ± 1200
[2]; [3]
  DuctApe activity index: 8 (active)
[2]; [4]
  DuctApe activity index: 7.33 (active)

## CC(=O)N[C@@H]1C(O)O[C@H](CO)[C@@H](O)[C@@H]1O (stereo partly drawn) [N-Acetyl-D-Mannosamine]
[1]; [5]
  area under OmniLog respiration curve: 7300 ± 450
[1]; [4]
  area under OmniLog respiration curve: 1040 ± 740
[2]; [5]
  DuctApe activity index: 7.67 (active)
[2]; [4]
  DuctApe activity index: 2.33 (inactive)

## N[C@@H](Cc1c[nH]cn1)C(=O)O [L-Histidine]
[1]; [3]
  area under OmniLog respiration curve: 4.72
[1]; [4]
  area under OmniLog respiration curve: 4.72
[2]; [3]
  DuctApe activity index: 0 (inactive)
[2]; [4]
  DuctApe activity index: 0 (inactive)

## NC(=O)CC[C@H](N)C(=O)O [L-Glutamine]
[1]; [3]
  area under OmniLog respiration curve: 8360 ± 610
[1]; [4]
  area under OmniLog respiration curve: 8560 ± 1200
[2]; [3]
  DuctApe activity index: 8.33 (active)
[2]; [4]
  DuctApe activity index: 8.33 (active)

## O=P(O)(O)OC[C@H](O)CO (racemic) [DL-a-Glycerol Phosphate]
[1]; [5]
  area under OmniLog respiration curve: 7910 ± 780
[1]; [7]
  area under OmniLog respiration curve: 9010 ± 860
[2]; [5]
  DuctApe activity index: 7.67 (active)
[2]; [7]
  DuctApe activity index: 8.67 (active)

## O=C(O)CCCCCCCCC(=O)O [Sebacic acid]
[1]; [8]
  area under OmniLog respiration curve: 4.72
[2]; [8]
  DuctApe activity index: 0 (inactive)

## OC1OC[C@@H](O)[C@H](O)[C@H]1O (stereo partly drawn) [D-Xylose]
[1]; [5]
  area under OmniLog respiration curve: 9160 ± 580
[2]; [5]
  DuctApe activity index: 8.67 (active)

## C[C@H](N)C(=O)O [L-Alanine]
[1]; [3]
  area under OmniLog respiration curve: 8160 ± 580
[1]; [4]
  area under OmniLog respiration curve: 7330 ± 1200
[2]; [3]
  DuctApe activity index: 8 (active)
[2]; [4]
  DuctApe activity index: 8 (active)

## OC[C@@H]1OC(O)[C@@H](O)[C@H](O)[C@H]1O (stereo partly drawn) [L-Glucose]
[1]; [5]
  area under OmniLog respiration curve: 29.9 ± 43
[2]; [5]
  DuctApe activity index: 0 (inactive)

## N[C@H](CO)C(=O)O [D-Serine]
[1]; [3]
  area under OmniLog respiration curve: 9490 ± 1100
[1]; [4]
  area under OmniLog respiration curve: 7130 ± 1200
[2]; [3]
  DuctApe activity index: 8.67 (active)
[2]; [4]
  DuctApe activity index: 7.67 (active)

## CSCCC(NC(C)=O)C(=O)O (racemic) [N-Acetyl-D,L-Methionine]
[1]; [6]
  area under OmniLog respiration curve: 5080 ± 220
[2]; [6]
  DuctApe activity index: 7 (active)

## COC(=O)CCC(=O)O [Mono-Methylsuccinate]
[1]; [8]
  area under OmniLog respiration curve: 1170 ± 950
[2]; [8]
  DuctApe activity index: 1.33 (inactive)

## O=C(O)[C@H](O)[C@@H](O)[C@H](O)[C@H](O)CO [D-Gluconic acid]
[1]; [8]
  area under OmniLog respiration curve: 10300 ± 700
[2]; [8]
  DuctApe activity index: 9 (active)

## NCCCC[C@@H](N)C(=O)O [D-Lysine]
[1]; [4]
  area under OmniLog respiration curve: 23.1 ± 23
[2]; [4]
  DuctApe activity index: 0.667 (inactive)

## O=CO [Formic acid]
[1]; [8]
  area under OmniLog respiration curve: 112 ± 190
[2]; [8]
  DuctApe activity index: 0.333 (inactive)

## N[C@@H](Cc1ccccc1)C(=O)O [L-Phenylalanine]
[1]; [3]
  area under OmniLog respiration curve: 8.61 ± 5.9
[1]; [4]
  area under OmniLog respiration curve: 4290 ± 1100
[2]; [3]
  DuctApe activity index: 0 (inactive)
[2]; [4]
  DuctApe activity index: 6 (active)

## C[C@@H](O)[C@H](O)[C@H](O)[C@@H](O)C=O [D-Fucose]
[1]; [5]
  area under OmniLog respiration curve: 21 ± 25
[2]; [5]
  DuctApe activity index: 0 (inactive)

## N[C@H]1C(O)O[C@H](CO)[C@H](O)[C@@H]1O (stereo partly drawn) [D-Galactosamine]
[1]; [4]
  area under OmniLog respiration curve: 11.2 ± 11
[2]; [4]
  DuctApe activity index: 0 (inactive)

## OC[C@H]1O[C@@H](S)[C@H](O)[C@@H](O)[C@@H]1O [1-Thio-b-D-Glucose]
[1]; [6]
  area under OmniLog respiration curve: 1240 ± 430
[2]; [6]
  DuctApe activity index: 2.67 (inactive)

## O=P(O)(O)OP(=O)(O)O [Pyrophosphate]
[1]; [7]
  area under OmniLog respiration curve: 9320 ± 480
[2]; [7]
  DuctApe activity index: 9 (active)

## CO[C@H]1O[C@H](CO)[C@@H](O)[C@H](O)[C@@H]1O [a-Methyl-D-Mannoside]
[1]; [5]
  area under OmniLog respiration curve: 16.9 ± 21
[2]; [5]
  DuctApe activity index: 0 (inactive)

## OC[C@H]1O[C@H](O[C@H]2[C@H](O)[C@@H](O)[C@@H](O[C@H]3[C@H](O)[C@@H](O)C(O)O[C@@H]3CO)O[C@@H]2CO)[C@H](O)[C@@H](O)[C@@H]1O (mixture of isomers) [Maltotriose]
[1]; [5]
  area under OmniLog respiration curve: 8540 ± 380
[2]; [5]
  DuctApe activity index: 8 (active)

## OCC1(O)OC[C@@H](O)[C@H](O)[C@@H]1O (stereo partly drawn) [D-Tagatose]
[1]; [5]
  area under OmniLog respiration curve: 6560 ± 520
[2]; [5]
  DuctApe activity index: 7.33 (active)

## OC[C@H]1O[C@@](CO)(O[C@H]2O[C@H](CO)[C@@H](O)[C@H](O)[C@H]2O)[C@@H](O)[C@@H]1O [Sucrose]
[1]; [5]
  area under OmniLog respiration curve: 634 ± 420
[2]; [5]
  DuctApe activity index: 1.67 (inactive)

## OC[C@H]1O[C@H](O[C@H]2O[C@H](CO)[C@@H](O)[C@H](O)[C@H]2O)[C@H](O)[C@@H](O)[C@@H]1O [D-Trehalose]
[1]; [5]
  area under OmniLog respiration curve: 8920 ± 460
[2]; [5]
  DuctApe activity index: 8.67 (active)

## O=C(O)Cc1ccc(O)cc1 [p-Hydroxyphenyl Acetic acid]
[1]; [8]
  area under OmniLog respiration curve: 40.5 ± 54
[2]; [8]
  DuctApe activity index: 0 (inactive)

## NCCS(=O)(=O)O [Taurine]
[1]; [6]
  area under OmniLog respiration curve: 7830 ± 160
[2]; [6]
  DuctApe activity index: 8 (active)

## O=C(O)COP(=O)(O)O [Phospho-Glycolic acid]
[1]; [7]
  area under OmniLog respiration curve: 9060 ± 940
[2]; [7]
  DuctApe activity index: 8.67 (active)

## OC[C@@H](O)[C@H](O)[C@H](O)[C@@H](O)CO [Dulcitol]
[1]; [5]
  area under OmniLog respiration curve: 3230 ± 100
[2]; [5]
  DuctApe activity index: 6 (active)

## N[C@@H](COP(=O)(O)O)C(=O)O [O-Phospho-L-Serine]
[1]; [7]
  area under OmniLog respiration curve: 8970 ± 510
[2]; [7]
  DuctApe activity index: 8.67 (active)

## OC[C@H]1O[C@@](CO)(O[C@H]2O[C@H](CO)[C@@H](O)[C@H](O)[C@H]2O)[C@@H](O[C@H]2O[C@H](CO)[C@@H](O)[C@H](O)[C@H]2O)[C@@H]1O [D-Melezitose]
[1]; [5]
  area under OmniLog respiration curve: 106 ± 150
[2]; [5]
  DuctApe activity index: 1 (inactive)

## O=C1NC(=O)C(=O)N1 [Parabanic acid]
[1]; [4]
  area under OmniLog respiration curve: 556 ± 610
[2]; [4]
  DuctApe activity index: 1.33 (inactive)

## CC[C@H](C)[C@H](N)C(=O)O [L-Isoleucine]
[1]; [3]
  area under OmniLog respiration curve: 11.5 ± 6.6
[1]; [4]
  area under OmniLog respiration curve: 64.6 ± 81
[2]; [3]
  DuctApe activity index: 0 (inactive)
[2]; [4]
  DuctApe activity index: 1 (inactive)

## O=c1ccn(C2OC(COP(=O)(O)O)C(O)C2O)c(=O)[nH]1 (centres undefined) [Uridine 5`-Monophosphate]
[1]; [7]
  area under OmniLog respiration curve: 8960 ± 820
[2]; [7]
  DuctApe activity index: 8.67 (active)

## O=P(O)(O)OC(CO)CO [b-Glycerol Phosphate]
[1]; [7]
  area under OmniLog respiration curve: 8820 ± 470
[2]; [7]
  DuctApe activity index: 8.67 (active)
